# Giardia FBPA inh – blocks Giardia fructose-bisphosphate aldolase activity; A8B2U2; purified Giardia FBPA; Potency, µM (top dose mostly 59.6 µM), for inactives: top-dose activity, negative = inhibition, actives largely listed as inhibitors; 0.71% of 290,000 active; also: potency is read from the fitted curve at half-maximal effect; % is scaled to controls: 0 for no effect and ±100 for the full control effect; nearly all actives have a fitted effect of over 55% in size
# Target sequence (A8B2U2 whole entry, looked up): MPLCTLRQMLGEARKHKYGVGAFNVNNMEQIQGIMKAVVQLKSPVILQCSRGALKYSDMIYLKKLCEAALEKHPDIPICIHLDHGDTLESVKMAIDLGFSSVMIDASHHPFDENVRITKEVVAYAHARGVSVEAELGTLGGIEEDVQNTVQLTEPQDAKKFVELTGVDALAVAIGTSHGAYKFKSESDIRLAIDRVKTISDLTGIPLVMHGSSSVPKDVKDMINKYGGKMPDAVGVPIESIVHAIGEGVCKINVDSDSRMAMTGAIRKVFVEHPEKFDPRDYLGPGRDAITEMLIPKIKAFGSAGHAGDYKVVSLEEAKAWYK
#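 40 nM FBPA preincubated 10 min at RT with compound (up to 57.5 uM final), then substrate plus GAPDH/TPI/NAD/arsenate coupling and diaphorase/resazurin added. Fluorescence read after 20 min at RT, 525/598 nm.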
# Cycloheximide cs – counter-screen for Shiga toxin inhibitors: cycloheximide protein synthesis inhibition. cell reporter, cycloheximide protein synthesis inhibition counterscreen. max response, %. 12% of 300,000 active. AID 2314; in the data active = max response mostly above about 13%, no sharp cut-off; inactive = mostly below about 14%; also: read at 38.3 µM for the half of the compounds with a filed dose; 0% is about no effect
# Tb PYK inh – T. brucei pyruvate kinase inhibition. Q57TT1. TbPYK enzyme, Kinase-Glo Plus ATP luminescence, 45 min. Potency, µM (doses to about 76.8 µM), inactives show top-dose activity, negative = inhibition, hits mostly inhibitors. 0.12% of 410,000 active. AID 624173; also: potency is read from the fitted curve at half-maximal effect; % is scaled to controls: 0 for no effect and ±100 for the full control effect; nearly all actives have a fitted effect of over 50% in size
#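 Readout: single end-point luminescence (Kinase-Glo Plus, 10 min). Reaction conditions were TbPYK/substrate plus 130 uM ADP, 45 min at RT, pH 7.2 TEA buffer. No-enzyme wells served as controls, and data were normalized before concentration-response fitting.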
# Shiga toxin inh – blocks Shiga toxin action in Vero cells | 9.2% of 290,000 active | Vero cells, Shiga toxin protein synthesis inhibition reporter | AID 2315 | inhibition, % at 38.7 µM; in the data active = inhibition mostly above about 28%, no sharp cut-off; inactive = mostly below about 43%; also: 0% is about no effect
# LmPK inhibitor – inhibitors of Leishmania mexicana pyruvate kinase; Potency, µM (top dose mostly 57.5 µM), inactives show top-dose activity change, negative = inhibition, most hits filed as inhibitors; 0.37% of 290,000 active; AID 1721; purified LmPK, Kinase-Glo ATP luminescence, 1 h; also: potency is read from the fitted curve at half-maximal effect; % is scaled to controls: 0 for no effect and ±100 for the full control effect
#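 qHTS format; LmPK 0.1 nM; substrates PEP 0.5 mM and ADP 0.1 mM. One-hour room-temperature incubation, then coupled luciferase luminescence; 0.5 nM enzyme wells mark activation.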
# Sm TGR inh – blocks Schistosoma mansoni thioredoxin glutathione reductase; Q962Y6; purified TGR, DTNB reduction, TNB absorbance 405 nm; Potency, µM (doses to about 114 µM), for the others: at the highest dose activity change, negative = inhibition, hits mostly inhibitors; 3% of 360,000 active; AID 485364; also: potency is read from the fitted curve at half-maximal effect; % is scaled to controls: 0 for no effect and ±100 for the full control effect; nearly all actives have a fitted effect of over 60% in size
#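 First, TGR (20 nM dispensed) and NADPH were mixed with compound. Second, a 15 min room-temperature incubation followed. Third, further NADPH and then DTNB were added to start the reaction. Finally, TNB absorbance was monitored kinetically.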
# Starred values were filed as active, the others as inactive; ? = inconclusive; · = not tested or not shown. Shown is part of a subset that was picked to be rich in hits. Unless noted, calls follow the shape of the dose curve; as a rule, active = well fitted curve in the direction sought with a large enough effect; inconclusive = small, poorly fitted or top-dose-only effect, or another doubt; inactive = no such curve, though single readings can be large; an effect the other way counts as inactive or inconclusive.
SMILES,Giardia FBPA inh,Cycloheximide cs,Tb PYK inh,Shiga toxin inh,LmPK inhibitor,Sm TGR inh
Cc1ccc(NC(=O)NCCCN2CCCC2=O)cc1Cl,12%,31*,-5%,74*,-6%,-6%
Cc1cccc(Cc2nnc(CCC(=O)N(C)Cc3ccncc3C)o2)c1,6%,8,4%,39,-7%,4%
COc1ccccc1N1CCN(C(=O)c2cn(C)c3ccc(S(=O)(=O)N(C)C4CCCCC4)cc3c2=O)CC1,·,·,2%,·,·,4%
CCCN(C(=O)CSc1ncnc2sccc12)c1c(N)n(Cc2ccccc2)c(=O)[nH]c1=O,·,·,1%,·,·,2%
Cc1ccccc1OCC(=O)O/N=C(\N)c1ccncc1,6%,45*,-4%,99*,-2%,-7%
O=C(Nc1ccc2c(c1)OCCO2)C(=O)NC1CC1,-5%,29*,-6%,80*,-4%,3%
Cc1ccn(C(C)CC(=O)N2CCc3ccccc32)n1 (centres undefined),3%,17,8%,-4,1%,-6%
O=C(NCc1ccc(Cl)cc1)c1noc2c1CCCC2,0%,25*,-5%,40*,-11%,5%
Cn1ccnc1Sc1ccccc1[N+](=O)[O-],-8%,1,-1%,-5,9%,0%
c1coc(CNc2nc(-c3ccncc3)cs2)c1,1%,36*,2%,72*,3%,-25%
CCn1cc2nc(SCC(=O)Nc3ccc(C)cc3)n(Cc3ccc(C)cc3)c(=O)c2n1,·,·,-1%,·,·,-3%
N/C(=N\OC(=O)COc1ccc2ccccc2c1Br)c1ccccn1,-12%,56*,4%,119*,-2%,1%
COc1ccc(Cl)cc1NC(=O)CSc1nccn1Cc1ccco1,·,·,-6%,·,·,10%
CN1CCN(C2=C(Cl)C(=O)N(c3ccc(Cl)cc3)C2=O)CC1,-3%,9,1%,25,3%,?
CCC[C@@H]1C[C@@]1(CCC)[C@@H](NC(=O)Oc1ccccc1)c1ccc(C(=O)OC)cc1,-3%,·,·,·,·,·
CC(=O)Nc1ccccc1OCC(=O)c1ccc2c(c1)OCO2,4%,43*,-2%,79*,1%,-12%
Cc1cc2nc3c(=O)[nH]c(=O)nc-3n(CC(O)C(O)C(O)CO)c2cc1C (centres undefined),?,·,0%,·,·,·
O=C(Nc1ccccc1)Nc1ccc2ocnc2c1,-21%,42*,-1%,67*,-23%,-2%
CCOc1ccc(NC(=O)Cn2c(CCC(=O)O)ccc2-c2ccc(Cl)cc2)cc1,·,·,1%,·,·,1%
CC1CCN(C2=C(NS(=O)(=O)c3ccc(Cl)cc3)C(=O)c3ccccc3C2=O)CC1,?,22*,-6%,85*,-11%,-12%
Cn1nnc2c(N3CCN(c4cccc(Cl)c4)CC3)ncnc21,·,·,3%,·,·,3%
CCOCC(=O)Nc1cc(C(=O)NCCc2ccccc2)ccc1Cl,-1%,42*,0%,43*,0%,3%
CN(CC(=O)Nc1ccccc1Cl)C1CCCCC1,4%,7,-5%,15,0%,-1%
N#Cc1ccc(-c2csc(NC3=NCCCCC3)n2)cc1,0%,20*,1%,73*,2%,-3%
C/C(=N/NC(=O)c1ccncc1)c1ccc(NC(=O)c2ccccc2)cc1,-2%,9,0%,22,-12%,11%
SMILES,Giardia FBPA inh,Cycloheximide cs,Tb PYK inh,Shiga toxin inh,LmPK inhibitor,Sm TGR inh
O=C(/C=C/c1cn(CC(O)CN2CCCCC2)c2ccccc12)c1ccccc1 (centres undefined),-1%,12,-2%,20,4%,2%
CC(C)CCOc1ccc(C2CC(=O)N(C)C2=O)cc1 (centres undefined),0%,21*,0%,33,-2%,6%
CCOC(=O)N1CCN(C(=O)/C=C/c2ccc(C(C)(C)C)cc2)CC1,-2%,5,-2%,-12,0%,7%
COCC(=O)Nc1cc(C(=O)NCC(C)C)ccc1Cl,-5%,-2,-17%,1,-1%,-7%
Oc1cc2c(cc1O)[C@H]1c3ccccc3CNC1CC2 (some centres undefined),-7%,·,·,·,·,·
CCCc1nc2cc(CC(=O)OC)ccc2o1,3%,22*,10%,17,2%,1%
CC(C)Oc1cccc(C(=O)Nc2ccc(-c3nc4cc(Cl)cc(Cl)c4o3)cc2)c1,·,·,-10%,·,·,12%
Cn1cnnc1SCC(=O)c1ccc2c(c1)OCCO2,-7%,14,-2%,49*,5%,-31%
Cc1[nH]n(-c2ccccc2)c(=S)c1C=Nc1cccc([N+](=O)[O-])c1,?,-2,3.2µM*,1,-27%,79µM*
Nc1nc2ccccc2n1/N=C/c1ccc(-c2ccccc2)o1,-13%,25*,-1%,72*,2%,2%
CC(C)NC(=O)N1CC[C@@]2(CCCN(C(=O)c3cc(C(F)(F)F)cc(C(F)(F)F)c3)C2)C1,8%,·,-5%,·,·,·
O=C(C1CC1)N1CCN(c2nc3ccccc3s2)CC1,3%,33*,2%,132*,-7%,-21%
Cc1ccc(/C=C(\C#N)C(=O)NCc2ccco2)o1,-4%,43*,-3%,66*,-1%,-2%
CC(C)(C)c1ccc(/C=C2\SC(=O)N(CCNC(=O)c3cccc(S(=O)(=O)N4CCOCC4)c3)C2=O)cc1,-5%,69*,-8%,131*,-2%,-5%
COc1ccc(Cl)cc1CN1C(=O)C(Cc2ccccc2)ON=C1C (centres undefined),·,·,5%,·,·,·
Cc1ccc2c(c1)C1C=CCC1C(C(=O)O)N2 (centres undefined),-28%,-5,·,-14,-8%,0.71µM*
C#Cc1ccc([C@H]2C=C(C(=O)O)O[C@@H](OCc3ccc(CO)cc3)C2)cc1,9%,-3,-5%,-14,8%,35µM*

# Screening data: PubChem BioAssay, National Center for Advancing Translational Sciences (NCATS)
